Compound activity as filed in PubChem.
Only some compounds are listed: those with a hit (about 1.9% of all), similar ones and a draw of the others.
Autophagy HCS: alters autophagy in cells; AID 463193; 190,000 compounds, 0.98% hits; MEF GFP-LC3 puncta imaging; test concentration mostly 10 µM; calls only at 10 µM (by protocol);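 active means percentage of spot-positive cells more than 3 SD above its plate mean, without a fluorescence outlier flag or 80% toxicity; inconclusive means no clear call, values can overlap the other calls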;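 further: spot-positive cell cutoff set from DMSO-treated cells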
Ins promoter up: MIN6 insulin promoter up-regulation; MIN6 insulin promoter-GFP reporter, high-content imaging; stronger effect = higher value; z-score at 5 µM; 190,000 compounds, 0.3% hits;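 active means z-score above 3 at 5 µM with at least 500 cells counted in the well; inconclusive means wells under 500 cells, flagged as cytotoxic or low count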
Insulin prom inh: TRM-6 insulin promoter activity inhibition; TRM-6 cells (human fetal islet line), insulin promoter-eGFP reporter, imaging; reporter expression induced with tamoxifen; 130,000 compounds, 0.9% hits; AID 1273; inhibition, % at 2 µM;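 active means inhibition above the mean plus 3 SD, with well images judged a real hit on visual review, cut at about 60% in these data, passing the limit was not always enough; inconclusive means inhibition over the cutoff but images rejected on review; inactive means inhibition not above the cutoff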
HMGR II inh: E. faecalis class II HMG-CoA reductase inhibition; purified E. faecalis HMGR, NADPH absorbance 340 nm kinetic; inhibition, % at 10 µM; 190,000 compounds, 0.41% hits;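 active means inhibition above a set limit, the median over all tested compounds plus 3 SD, cut at about 9.5% in these data; inconclusive means no clear call, values can overlap the other calls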;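 further: enzyme runs in reverse so mevalonate oxidation gives rising NADPH absorbance; 0% = complete reaction with DMSO and 100% = background rate lacking mevalonate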
Starred values were filed as active, the others as inactive; i = inactive; u = inconclusive; x = no result given; + = active, no number.

SMILES	Autophagy HCS	Ins promoter up	Insulin prom inh	HMGR II inh
O=[N+]([O-])c1ccc(N/N=C/c2c[nH]c3ccccc23)cc1	+	x	-222.6	-0.3
O=C(CCS(=O)(=O)c1ccc(Br)cc1)N1CCN(c2ccccc2Cl)CC1	i	-1.57	21.4	-3.0
OCCN(CCO)Cc1csc2ccccc12	i	0.23	-2.8	0.2
CCN(CC)c1ccc(/C=C(\C#N)c2nc(-c3cccs3)c(NC(C)=O)s2)cc1	+	16.9*	x	-1.5
C/C(=N\Nc1ccc(C(=O)O)cc1)c1ccc2c(c1)Nc1ccccc1S2	x	-1.09	x	x
CCOc1ccc(NC(=O)c2nn(C)cc2Br)cc1	i	0.11	42.9	-5.4
N=c1n(CCOc2ccccc2)c2ccccc2n1CCN1CCOCC1	+	-0.46	3.2	-2.2
S=C(NC1CCCCCC1)NC1CCCC1	+	0.16	x	-6.0
CCOC(=O)c1cnc(-c2ccccc2)nc1N(C)C	i	-0.47	-85.7	-1.8
CCOc1ccc(S(=O)(=O)N2c3ccccc3CC2C)cc1 (configuration not stated)	+	u	-257.1	-1.3
O=C(C1CCCO1)N1CCN(C(=S)Nc2ccccc2Cl)CC1 (configuration not stated)	i	0.12	9.7	-4.9
COc1ccc2cc(C#N)c(NC(C)C)nc2c1	i	0.51	85.7*	-3.2
COc1ccc(OCC(=O)Nc2ccc(S(=O)(=O)Nc3cc(C)nc(C)n3)cc2)cc1	i	3.12*	x	2.0
Cc1ccc(Nc2nc(-c3ccc(S(=O)(=O)N4CCOCC4)cc3)cs2)cc1Cl	i	-0.12	0.0	-2.0
O=C(COc1ccc(Cl)cc1)NCc1nnc(SCC(=O)NC2CCCCC2)o1	i	3.28*	21.4	0.8
CC(=O)Nc1ccccc1NC(=O)CN(C)S(=O)(=O)c1ccc(C)cc1	i	x	22.7	-1.3
C/C(=N\Nc1nc(C)cc(C)n1)c1ccc(N2CCOCC2)cc1	i	-1.7	16.7	-0.4
Cc1ccccc1NC(=O)N1C2CCCC1CC(NC(=O)C1CC1)C2 (configuration not stated)	i	0.11	22.9	-2.3
CN1CCN(c2ccc([N+](=O)[O-])cc2S(=O)(=O)N2CCOCC2)CC1	i	x	-40.0	-1.3
CCCn1c(=O)c(Br)cn(-c2ccccc2C)c1=O	x	-0.1	x	x
COc1cc(NC(=O)c2ccc(-c3ccc(Br)cc3)o2)ccc1NC(=O)C(C)C	+	-1.39	-16.2	-2.5
C/C(=N\Nc1nc2ccccc2[nH]1)c1ccc(N2CCOCC2)cc1	i	0.38	75.0*	-1.9
CCN(CC)c1ccc(/C=N/NC(=O)c2cccc(S(=O)(=O)Nc3ccccc3OC)c2)c(O)c1	+	u	56.0	-9.6
Cc1cccc(-n2c(=O)c3c4c(sc3n3c(=S)[nH]nc23)CCC4)c1	+	-0.2	-8.3	-4.6
O=C(COC(=O)c1ccc(CO)cc1)NCc1cccs1	i	0.54	6.7	-0.5
SMILES	Autophagy HCS	Ins promoter up	Insulin prom inh	HMGR II inh
COC(=O)[C@H](Cc1ccccc1)NC(=O)O[C@@H]1C(=O)c2cc(Br)ccc2O[C@H]1c1cccc(OC)c1	i	0.12	14.3	11.1*
O=C(NC1=NCCS1)c1ccccc1OCc1ccc(F)cc1	i	0.22	-30.0	-6.2
Cc1cc(N2CCOCC2)nc(SCC(=O)OCc2ccccc2)n1	i	-0.02	x	11.3*
CCn1nc(C(=O)OCC(=O)NCC(C)C)c2ccccc2c1=O	+	-0.33	x	-1.1
Cc1ccc(S(=O)(=O)c2cc3c(=O)n4ccccc4nc3n(Cc3ccco3)c2=N)cc1C	+	x	-6.1	4.0
COCCn1nnnc1C(c1ccccc1OC)N1CCN(c2ccccc2)CC1 (configuration not stated)	+	0.09	x	-2.2
Cc1ccc(NCc2nnc(SCC(=O)N3c4ccccc4Sc4ccccc43)o2)c(C)c1	i	-0.58	x	4.3
COc1cc(CNCc2cccnc2)ccc1OCc1ccccc1	+	1.79	-54.5	1.4
COc1ccc(C(=O)Nc2ccc(C(F)(F)F)n(C)c2=O)cc1	i	-0.24	x	11.4*
CC(=O)Nc1c(O)nc(SCC(=O)Nc2nnc(CC(C)C)s2)[nH]c1=O	+	x	21.6	-3.7
Cc1nc2c([nH]c3ccc(Br)cc32)s1	i	0.37	95.0*	-3.8
CCCCCCN1C=CC(=C/C=C(\C#N)C(=O)OCC)C=C1	+	x	-132.6	-5.0
COc1ccc(C(=O)N/N=C/c2sc(N3CCOCC3)nc2-c2ccccc2)cc1OC	i	-1.9	53.3	-3.6
CCCCn1c(N)c(N(CCOC)C(=O)CCc2ccc(OC)cc2)c(=O)[nH]c1=O	i	0.58	x	-4.8
CCc1cccc(CC)c1NC(=S)NCC(c1cccnc1)N(C)C (configuration not stated)	i	-0.49	-26.7	-1.7
Cc1ccc(S(=O)(=O)NCc2ccc(C(=O)NCc3cccnc3)cc2)cc1	i	0.05	35.7	0.6
